Results as given in PubChem BioAssay AID652128 (Broad Institute, 2013).
This is one part of the list. Results filed as inconclusive are left out. The source made the active and inactive calls.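 The calls were made as follows: active = fitted half-maximal concentration for signal loss at or below twice the highest dose tested, in every separate run (actives reach about 64 µM in these data); inconclusive = runs disagree, or flat partial signal loss, or poor fit; inactive = the rest.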

Assay: DNA-binding compounds via dye displacement, dose response, artefact control for RAD52 inhibitor project, biochemical, fluorescence polarization, cherry-pick (AID 652128)
Conditions: Salmon sperm DNA/acridine orange FP displacement

Question: Which outcome does the source give for `CN(C)CCN1CCN(c2cc(-c3cccc(Cl)c3)nc3ccnn23)CC1` here?
Answer: inactive

Question: For `C=Cn1cc[n+](CC(=O)c2ccc(OC)c(OC)c2)c1`, which outcome is on record?
Answer: inactive

Question: For `NCCCCCC(=O)N/N=C/c1ccc2nccnc2c1`, which outcome is on record?
Answer: inactive

Question: Which outcome does the source give for `CN1CCN(CCCNC(=O)c2ccc(/C=C3\Oc4ccccc4N(Cc4ccc(Cl)cc4)C3=O)cc2)CC1` here?
Answer: inactive

Question: Which AC50 does the source give for `CN(C)CCNC(=O)c1ccc(Cl)c2cc3ccccc3nc12` here?
Answer: 13.1 µM (active)

Question: Which AC50 does the source give for `CC(=O)Nc1ccc(Nc2c3ccccc3nc3ccccc23)cc1` here?
Answer: 7.66 µM (active)

Question: Which AC50 does the source give for `CCN(CC)CCCNC(=O)c1cc2c(=O)[nH]c3ccc(C)cc3c2s1` here?
Answer: 49.6 µM (active)

Question: With `CC(=O)Nc1ccc(CNc2nc(NCCN(C)C)nc3cc(-c4ccccc4)sc23)cc1` as the compound, how does the outcome read?
Answer: inactive

Question: For `CC(=O)c1cccc(-c2cnc3c(NC=O)cc(-c4ccc(N5CCN(C)CC5)cc4)cn23)c1`, which outcome is on record?
Answer: inactive

Question: Which outcome does the source give for `Cc1c(CCOC(=O)CC23CC4CC(CC(C)(C4)C2)C3)sc[n+]1Cc1ccc([N+](=O)[O-])cc1` here?
Answer: inactive

Question: With `CCN(CC)CCn1c2ccc(Cl)cc2c2nc(C)sc21` as the compound, how does the outcome read?
Answer: inactive

Question: Which outcome does the source give for `Cc1cccc(NC(=S)NC23CN4CN(CN(C4)C2)C3)c1` here?
Answer: inactive

Question: With `Cc1ccc(C(=O)N/C(=C/c2ccc(-c3cccc([N+](=O)[O-])c3)o2)C(=O)NCCCN(C)C)cc1` as the compound, how does the outcome read?
Answer: inactive

Question: Which outcome does the source give for `O=C(/C=C/c1cn(-c2ccccc2)nc1-c1ccc2c(c1)OCCO2)NCCCN1CCOCC1` here?
Answer: inactive

Question: With `CCC1CCCCN1CCCNC(=O)c1cc2c(Cl)nc3ccccc3c2s1` (stereo unspecified) as the compound, how does the AC50 read?
Answer: 49 µM (active)

Question: With `CCN1CCCC1CNC(=O)c1ccc2c(c1)NC(=O)/C(=C\c1ccccc1F)S2` (stereo unspecified) as the compound, how does the outcome read?
Answer: inactive
